Screening results: PubChem BioAssay, National Center for Advancing Translational Sciences (NCATS)
HP1b chromo inh – HTS for Inhibitors of HP1-beta Chromodomain Interactions with Methylated Histone Tails; Chromobox protein homolog 1 (Homo sapiens), P83916; AlphaScreen HP1-beta / biotin-H3K9me3 peptide binding; Potency, µM (highest dose often 114 µM), inactives show top-dose activity change, negative = inhibition, usual class: inhibitors; 390,000 compounds, 0.56% hits; AID 540317, 2011; also: nearly all actives have a fitted effect of over 70% in size
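Compound inhibition of the preformed complex between 50 nM HP1-beta and 50 nM biotinylated H3K9me3 peptide was read by AlphaScreen. Buffer was PBS pH 7.4 with 0.01% Tween-20. Incubations ran 30 min at room temperature, with 10 ug/mL donor/acceptor beads.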
BAZ2B block – qHTS Assay for Inhibitors of BAZ2B; AlphaScreen BAZ2B-H3K14Ac peptide displacement; Bromodomain adjacent to zinc finger domain protein 2B (Homo sapiens), Q9UIF8; Potency, µM (doses to about 114 µM), for inactives: at the top dose activity change, negative = inhibition, actives largely listed as inhibitors; 360,000 compounds, 4.4% hits; also: % is scaled to controls: 0 for no effect and ±100 for the full control effect; nearly all actives have a fitted effect of over 60% in size
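BAZ2B 50 nM plus b-H3(5-23)K14Ac 50 nM, PBS pH 7.4/0.01% Tween-20, 30 min RT; compound added (max 110 uM), 30 min RT; streptavidin donor/Ni-chelate acceptor beads 10 ug/mL final, 20 min dark; AlphaScreen read.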
JMJD2A Tudor – qHTS Assay for Inhibitors of JMJD2A-Tudor Domain; 390,000 compounds, 4.4% hits; AlphaScreen JMJD2A-Tudor / H3K4me3 peptide binding; Lysine-specific demethylase 4A (Homo sapiens), O75164; Potency, µM (doses to about 114 µM), for the others: top-dose activity change, negative = inhibition, usual class: inhibitors; also: % is scaled to controls: 0 for no effect and ±100 for the full control effect; nearly all actives have a fitted effect of over 50% in size
G9a block – qHTS Assay for Inhibitors of Histone Lysine Methyltransferase G9a. G9a H3K9 monomethylation, AlphaScreen, 2 h. 350,000 compounds, 8.8% hits. Potency, µM (top dose mostly 102 µM), for the others: top-dose activity, negative = inhibition, most hits filed as inhibitors; also: % is scaled to controls: 0 for no effect and ±100 for the full control effect; nearly all actives have a fitted effect of over 75% in size
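Methyltransferase reactions run at room temperature for 2 h (20 nM enzyme, 500 nM biotin-H3K9 peptide, 20 uM SAM) after a 15 min compound preincubation; product detected by AlphaScreen beads and anti-H3K9me1 antibody.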
L3MBTL1 block – qHTS Assay for the Inhibitors of L3MBTL1 | Lethal(3)malignant brain tumor-like protein 1 (Homo sapiens), Q9Y468 | AlphaScreen L3MBTL1–H3K9me1 peptide binding | Potency, µM (highest dose often 57.1 µM), inactives show at the highest dose activity, negative = inhibition, hits mostly inhibitors | 230,000 compounds, 0.66% hits; also: % is scaled to controls: 0 for no effect and ±100 for the full control effect; nearly all actives have a fitted effect of over 60% in size
Target sequence (Q9Y468 whole entry, looked up): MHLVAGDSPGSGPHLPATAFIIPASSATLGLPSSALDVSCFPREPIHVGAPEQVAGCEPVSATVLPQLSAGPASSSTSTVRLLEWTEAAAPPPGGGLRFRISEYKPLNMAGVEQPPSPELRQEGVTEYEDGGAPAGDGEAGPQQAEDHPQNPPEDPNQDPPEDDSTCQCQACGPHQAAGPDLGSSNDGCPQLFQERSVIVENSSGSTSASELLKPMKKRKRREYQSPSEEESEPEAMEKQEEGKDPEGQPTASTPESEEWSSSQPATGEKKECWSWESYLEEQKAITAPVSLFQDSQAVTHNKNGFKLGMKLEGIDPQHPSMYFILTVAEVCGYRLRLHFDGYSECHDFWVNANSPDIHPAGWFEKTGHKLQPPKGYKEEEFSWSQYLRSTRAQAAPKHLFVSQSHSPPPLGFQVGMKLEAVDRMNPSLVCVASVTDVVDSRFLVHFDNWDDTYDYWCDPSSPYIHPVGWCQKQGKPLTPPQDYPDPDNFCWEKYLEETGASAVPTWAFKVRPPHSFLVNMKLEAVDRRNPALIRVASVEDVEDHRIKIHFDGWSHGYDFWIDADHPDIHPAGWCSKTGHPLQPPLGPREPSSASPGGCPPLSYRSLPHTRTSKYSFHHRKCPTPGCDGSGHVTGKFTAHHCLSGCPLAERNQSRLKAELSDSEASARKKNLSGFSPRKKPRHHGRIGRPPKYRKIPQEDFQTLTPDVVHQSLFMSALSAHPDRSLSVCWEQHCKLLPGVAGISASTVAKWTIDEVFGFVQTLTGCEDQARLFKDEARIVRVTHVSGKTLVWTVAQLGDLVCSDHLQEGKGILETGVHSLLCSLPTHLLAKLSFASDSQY
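First, the protein-peptide complex forms for 30 min at room temperature (L3MBTL1 50 nM, biotinylated H3K9me1 peptide 75 nM). Next, compounds are pin-transferred and incubated 30 min. Finally, AlphaScreen beads are added and read after 30 min.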
* hit, by the source's call; ? = inconclusive; · = no result shown; [ ] = dose if it differs, or a comment. In the library only some 11% were active in any assay of this set; here they are far more common. Calls follow the shape of the dose curve; as a rule, active = well fitted inhibition curve with a large enough effect; inconclusive = small, poorly fitted or top-dose-only effect; inactive = no such curve, though single readings can be large or run the other way. Potency is read from the fitted curve at half-maximal effect.

SMILES	HP1b chromo inh	BAZ2B block	JMJD2A Tudor	G9a block	L3MBTL1 block
COc1ccc(CN2CCN(CCc3ccccc3)C(CCO)C2)cc1Cn1cncn1 (centres undefined)	23%	-10%	-11%	-3%	-5%
CCN(CC)c1ccc(NC(=O)COC(=O)CCC(=O)c2cccs2)cc1	?	45µM*	?	-15%[2.33 µM]	-18%
Cc1ccc(NC(=O)N2CCN(Cc3ccc4c(c3)OCO4)CC2)cc1	1%	5%	-10%	23%[12.7 µM]	·
CCn1nc(NC(=O)c2ccco2)c2cc3ccccc3nc21	85%	7%	25%	7.9µM*	22%
Cn1nnc(NC(=O)c2ccco2)n1	34%	-3%	-6%	14%	2%
CCN(CC)C(=O)Cn1c(=O)n(-c2ccc(Cl)c(Cl)c2)c(=O)c2c(C)c(C(=O)N(CC)CC)sc21	-5%	-2%	-13%	-2%[59 µM]	·
O=C(CSc1ccc2nnc(-c3cccnc3)n2n1)N1CCOCC1	32%	-23%	-23%	?	·
COc1ccc(N=C2C(=O)Nc3c(C)cccc32)cc1	-7%	?	?	50µM*	-4%
COc1ccc(/C=N/n2c(-c3cccs3)n[nH]c2=S)cc1	-17%	-37%	45µM*	?	-8%
COc1ccc(NC(=S)Nc2ccc(OC)cc2OC)c(OC)c1	-10%	-13%	-6%	4µM*	-10%
CC(=O)O[C@@]12CO[C@@H]1C[C@H](O)[C@@]1(C)C(=O)[C@H](O)C3=C(C)[C@@H](OC(=O)C(O)[C@@H](NC(=O)OC(C)(C)C)c4ccccc4)C[C@@](O)([C@@H](OC(=O)c4ccccc4)[C@H]21)C3(C)C (some centres undefined)	·	·	·	0%[12.7 µM]	·
C=CCn1c(SCC(=O)N2CC(C)OC(C)C2)nnc1-c1ccncc1 (centres undefined)	29%	-5%	0%	7.9µM*	0%
Cc1ccc(CNC(=O)c2sc3nc(C)cc(C)c3c2-n2cccc2)cc1	16%	?	-15%	-22%[59 µM]	·
Cc1ccc(-c2nn(-c3ccccc3)cc2C=O)o1	-7%	-12%	-35%	40µM*	6%
Nn1c(SC/C=C/c2ccccc2)nnc1-c1ccccn1	31%	11µM*	20µM*	28µM*	?
Cc1nc(SCC(=O)N2CCN(c3ccccc3)CC2)n[nH]1	-14%	-2%	-2%	40µM*	·
C=CCOc1ccc(CN(C)CC(=O)Nc2ccc3c(c2)CCC3)cc1	-20%	50µM*	14µM*	14µM*	19%
c1ccc(-c2nc(Sc3ncnc4c3cnn4-c3ccccc3)n[nH]2)cc1	·	4%	·	32µM*	3%
CCCCN(C(=O)c1ccc([N+](=O)[O-])o1)c1c(N)n(CC(C)C)c(=O)[nH]c1=O	5%	1%	-5%	28µM*	2%
COc1ccccc1/C=C/C(=O)N1CCN(S(=O)(=O)c2cccs2)CC1	30%	·	-7%	·	-2%
COc1cc2c(cc1OC)/C(=C/C(=O)c1ccc(F)cc1)NCC2	-30%	50µM*	?	79µM*	·
CCc1ccc(C2=NNC(=Nc3c(C)n(C)n(-c4ccccc4)c3=O)SC2)cc1	-15%	-33%	-25%	25µM*	·
